# Bioassay records deposited in PubChem by National Center for Advancing Translational Sciences (NCATS).
# An excerpt weighted towards active compounds, which were near 12% of everything screened.
# G9a block: blocks human histone lysine methyltransferase G9a; Potency, µM (doses to about 102 µM), for the others: top-dose activity, negative = inhibition, most hits filed as inhibitors; 350,000 tested, 8.8% active; G9a H3K9 monomethylation, AlphaScreen, 2 h; note: % is set by controls: 0 for no effect and ±100 for the full control effect; nearly all actives have a fitted effect of over 75% in size
#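 AlphaScreen read-out: biotin-H3K9 peptide (500 nM) methylation by 20 nM enzyme with 20 uM SAM, 2 h at room temperature after 15 min compound preincubation; anti-monomethyl H3K9 antibody plus donor/acceptor beads, 10 min dark.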
# Sfp PPTase inh: blocks B. subtilis Sfp PPTase activity; Q9F4F7; Biochemical Sfp PPTase activity, qHTS; Potency, µM, inactives show largest response in the series, negative = inhibition, most hits filed as inhibitors; 310,000 tested, 3.5% active; AID 1490;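 note: the enzyme is Sfp with the accession as filed and its product quenches rhodamine fluorescence; 0% = enzyme reaction without inhibitor and -100% = no enzyme wells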
#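 Reaction rates are the 30-min fluorescence difference (ex 525, em 598 nm) in wells containing 15 nM Sfp, 5 uM rhodamine-CoA and 12.5 uM BHQ-2-YbbR at pH 7.6 with 10 mM MgCl2.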
# L3MBTL1 inh: L3MBTL1 (human) inhibition. Q9Y468. AlphaScreen L3MBTL1–H3K9me1 peptide binding. Potency, µM (top dose mostly 57.1 µM), for inactives: top-dose activity, negative = inhibition, actives largely listed as inhibitors. 230,000 tested, 0.66% active; note: % is set by controls: 0 for no effect and ±100 for the full control effect; nearly all actives have a fitted effect of over 60% in size
#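 AlphaScreen assay: L3MBTL1 (50 nM final) was preincubated 30 min at room temperature with biotinylated H3(1-15)K9me1 peptide (75 nM final), then 30 min with library compounds; streptavidin donor and nickel chelate acceptor beads (10 ug/mL final) added, 30 min dark.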
# HP1b binding inh: inhibitors of HP1-beta chromodomain binding to methylated histone tails | P83916 | AlphaScreen HP1-beta / biotin-H3K9me3 peptide binding | Potency, µM (doses to about 114 µM), for inactives: top-dose activity change, negative = inhibition, actives largely listed as inhibitors | 390,000 tested, 0.56% active | AID 540317; note: nearly all actives have a fitted effect of over 70% in size
#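 Compound inhibition of the preformed complex between 50 nM HP1-beta and 50 nM biotinylated H3K9me3 peptide was read by AlphaScreen. Buffer was PBS pH 7.4 with 0.01% Tween-20. Incubations ran 30 min at room temperature, with 10 ug/mL donor/acceptor beads.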
# BAZ2B block: inhibitors of human BAZ2B bromodomain | Q9UIF8 | AlphaScreen BAZ2B-H3K14Ac peptide displacement | Potency, µM (doses to about 114 µM), for inactives: at the highest dose activity change, negative = inhibition, most hits filed as inhibitors | 360,000 tested, 4.4% active | AID 504333; note: % is set by controls: 0 for no effect and ±100 for the full control effect; nearly all actives have a fitted effect of over 60% in size
#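 Complex of BAZ2B and biotin-H3K14Ac (50 nM apiece) forms over 30 min at RT, then faces library compounds up to 110 uM for another 30 min; AlphaScreen beads added, 20 min dark incubation, luminescence read.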
# JMJD2A Tudor: JMJD2A Tudor domain (human) inhibition; AID 504339; 390,000 tested, 4.4% active; AlphaScreen JMJD2A-Tudor / H3K4me3 peptide binding; Potency, µM (top dose mostly 114 µM), inactives show at the highest dose activity change, negative = inhibition, usual class: inhibitors; note: % is set by controls: 0 for no effect and ±100 for the full control effect; nearly all actives have a fitted effect of over 50% in size
# Target sequence (O75164 whole entry, looked up, the tested form may be a part): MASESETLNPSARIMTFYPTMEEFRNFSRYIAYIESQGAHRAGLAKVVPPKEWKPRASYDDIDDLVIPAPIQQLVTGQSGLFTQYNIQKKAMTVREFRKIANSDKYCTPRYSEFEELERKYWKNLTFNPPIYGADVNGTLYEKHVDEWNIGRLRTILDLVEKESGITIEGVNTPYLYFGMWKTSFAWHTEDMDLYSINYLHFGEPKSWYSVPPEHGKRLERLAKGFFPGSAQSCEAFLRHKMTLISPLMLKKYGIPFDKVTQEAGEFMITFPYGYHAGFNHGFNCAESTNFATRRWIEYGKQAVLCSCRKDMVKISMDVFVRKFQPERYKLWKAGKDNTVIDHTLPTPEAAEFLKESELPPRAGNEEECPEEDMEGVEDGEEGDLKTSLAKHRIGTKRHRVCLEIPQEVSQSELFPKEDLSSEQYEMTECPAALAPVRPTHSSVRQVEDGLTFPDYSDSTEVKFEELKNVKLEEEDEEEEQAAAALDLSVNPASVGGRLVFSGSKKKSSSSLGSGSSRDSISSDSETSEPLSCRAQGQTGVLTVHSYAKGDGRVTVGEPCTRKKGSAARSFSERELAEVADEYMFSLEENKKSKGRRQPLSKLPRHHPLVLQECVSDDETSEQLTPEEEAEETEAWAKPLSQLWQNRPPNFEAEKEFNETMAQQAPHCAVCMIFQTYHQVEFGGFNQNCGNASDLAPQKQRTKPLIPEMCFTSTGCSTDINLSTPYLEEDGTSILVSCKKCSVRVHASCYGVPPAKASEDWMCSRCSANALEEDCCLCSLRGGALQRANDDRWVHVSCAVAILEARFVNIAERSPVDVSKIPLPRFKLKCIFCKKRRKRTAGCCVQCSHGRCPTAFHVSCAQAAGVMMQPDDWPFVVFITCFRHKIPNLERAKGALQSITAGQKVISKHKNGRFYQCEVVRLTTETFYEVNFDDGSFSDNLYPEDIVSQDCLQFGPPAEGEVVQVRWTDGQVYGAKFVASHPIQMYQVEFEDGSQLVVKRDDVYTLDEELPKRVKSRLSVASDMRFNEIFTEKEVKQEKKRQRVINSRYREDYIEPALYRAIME
# * hit, by the source's call; u = inconclusive; x = no result given; [ ] = dose if it differs, or a comment. Calls come from the whole dose curve; as a rule, active = well fitted curve in the direction sought with a large enough effect; inconclusive = small, poorly fitted or top-dose-only effect, or another doubt; inactive = no such curve, though single readings can be large; an effect the other way counts as inactive or inconclusive. Potency is the fitted concentration of half-maximal effect.
SMILES,G9a block,Sfp PPTase inh,L3MBTL1 inh,HP1b binding inh,BAZ2B block,JMJD2A Tudor
Cn1c(SCC(=O)c2ccc(O)c(O)c2)nnc1-c1ccccc1,6%,79µM*,x,16%,u,-14%
O=S(=O)(c1ccccc1)N1CCN(c2nccc(-c3cccs3)n2)CC1,x,x,x,x,x,-5%
COc1ccc(C(C(=O)Nc2ccc(C(C)C)cc2)N(C)C(=O)c2ccc(=O)[nH]c2)cc1 (centres undefined),-35%,2%,x,-16%,-6%,50µM*
CCc1cc2c(cc3c(=O)n(CC(=O)NCCCN4CCCCCC4)nc(CC)n32)s1,50µM*,0%,x,52%,-18%,-1%
O=C(NCCc1ccccc1)c1ccc(CSc2nc3cccnc3n2Cc2ccccc2F)cc1,2µM*,x,x,25µM*,14µM*,5.6µM*
COc1ccc2oc(C(=O)c3ccccc3)c(N)c2c1,3%,5%,5%,48%,-29%,5%[57.1 µM]
C/C=C(/C)C(=O)Nc1cccc(C2=NOC3(C2)C[C@@H](C(N)=O)N(C(=O)c2ccc(OC)cc2)C3)c1 (some centres undefined),0%[59 µM],5%,x,21%,-21%,-9%
CN1CCN(c2ccc(-c3cccc(NC(=O)COc4ccc(Cl)cc4)c3)nn2)CC1,50µM*,x,-9%,-14%,-10%,-34%
CC1(C)Cc2c(ccc3ccccc23)/C(=C/C(=O)N2CCCCC2)N1,u,-12%,-9%,-12%,50µM*,-58%
O=C(NCC1CCCO1)C(c1cccs1)N(Cc1ccccc1)C(=O)c1ccc(-c2ccccc2)[nH]1 (centres undefined),u,u,-21%,u,u,u
COc1ccccc1/C=C1\SC(N2CCC(C)CC2)=NC1=O,-11%,-11%,x,13%,-21%,-26%
Cc1ccc(NNC(=O)c2ccno2)cc1Cl,8.9µM*,1%,-10%,28%,-31%,-22%
COc1ccccc1NC(=O)CCn1nc(-c2ccccc2)c2ccccc2c1=O,-40%[59 µM],x,x,31%,0%,-12%
CCOc1cc(/C=C2\C(=N)N3N=C(N4CCCCC4)SC3=NC2=O)ccc1OC(=O)c1ccco1,u,u,-8%,-13%,u,u
O=C(NCc1cccs1)c1ccc(CSc2nc3ccncc3n2Cc2ccccc2)cc1,u,x,x,43%,-3%,-16%
CCOc1ccc(CN(C)c2nc(-c3cccnc3)nc3ccccc23)cc1OC,u,-24%,x,1%,35µM*,u
CCOC(=O)N1CCN(CC(O)COc2ccc(OC)cc2C(C)(C)C)CC1 (centres undefined),-2%[59 µM],3%,-3%,24%,u,-23%
CCOC(=O)/C=C/CCCC=O,x,3%,x,x,x,x
CN=C1N[C@H](c2ccccc2)N(c2ccccc2)S1,x,112µM*,x,u,x,25µM*
COc1cccc(CNC(=O)c2ccc(NC(=O)C3CCCO3)cc2)c1 (centres undefined),7%[59 µM],-2%,1%,33%,-4%,-4%
O=C(C1=C(O)C(=O)N(CC2CCCO2)C1c1cccc(Cl)c1)c1ccco1 (centres undefined),u,-6%,x,10%,-1%,-3%
COc1cccc(/C=N/N2CCN(C3c4ccccc4-c4ccccc43)CC2)c1O,35µM*,7%,-25%,9%,-37%,u
COc1ccc(Cl)cc1NC(=S)NCCc1ccc(F)cc1,2%,-5%,x,43%,-27%,-4%
CCN(CC)CCNC(=O)c1ccc(NC(=O)c2cccc(S(=O)(=O)Nc3ccc(C)cc3)c2)cc1,u,40µM*,x,22%,-17%,-22%
O=C(Cn1c(=O)n(Cc2ccco2)c(=O)c2cc(Cl)ccc21)NCC1CCCO1 (centres undefined),-44%[12.7 µM],40µM*,x,16%,-27%,-16%
SMILES,G9a block,Sfp PPTase inh,L3MBTL1 inh,HP1b binding inh,BAZ2B block,JMJD2A Tudor
Oc1ccc(C2C(c3ccccc3)=NN=C(c3ccccc3F)N2O)c(O)c1 (centres undefined),50µM*,-7%,-17%,-16%,u,-31%
CC1CCN(CCCCOc2ccc(C(C)(C)C)cc2)CC1,40µM*,-26%,x,u,u,20µM*
COc1ccc2[nH]c(C)c(CCN3C(=O)C4CC=CCC4C3=O)c2c1 (centres undefined),u,0%,-7%,-14%,u,25µM*
N#CCCNC(=O)CCN1CCCCC1,56µM*,13%,x,8%,-7%,-7%
COc1cc(/C=C2\N=C(c3ccccc3)OC2=O)ccc1OC(C)=O,x,14%,28%,6%,23%,-12%
COc1cccc(N2C(=O)C3C(C2=O)C3(c2ccccc2)c2ccccc2)c1 (centres undefined),3%,-2%,-15%,9%,-15%,-13%
COc1ccc(S(=O)(=O)N(CC(=O)NCC2CCCO2)C2CCCCC2)cc1OC (centres undefined),16%,32%,x,47%,3%,-9%
CC(=O)C1=C(O)C(=O)N(CCc2ccccc2)C1c1ccccc1[N+](=O)[O-] (centres undefined),1%[59 µM],2%,11%,-6%,4%,7%
CCCOc1ccccc1C(=O)N1CCC(c2nc3ccccc3s2)CC1,-25%[59 µM],x,x,37%,-13%,-20%
COc1cc(OC)c2c(-c3ccccc3)cc(=O)oc2c1C(CCN1CCCC(C)C1)c1ccc2c(c1)OCO2 (centres undefined),-26%[59 µM],u,x,-36%,u,40µM*
Cn1c(=S)[nH]c2scc(-c3cccs3)c2c1=O,10µM*,u,38%,-13%,-17%,u
COc1ccc(-c2[nH]ncc2CN2CCSCC2)c(OC)c1,2%,12%,1%,17%,-3%,-6%
CCCCC/C=C\C[C@@H](O)/C=C/C=C/C=C/[C@@H](O)CCCC(=O)O,x,2%,x,x,x,x
CCOc1ccc(NC(=O)Cn2c(=O)n(CCCC(=O)NCCc3ccc(Cl)cc3)c(=O)c3ccccc32)cc1,38%[59 µM],x,x,31%,7%,-11%
Cc1c(C(=O)Nc2ccccc2)sc2nc(-c3cc4ccccc4oc3=O)[nH]c(=O)c12,-20%[59 µM],x,x,23%,-5%,-22%
CCOc1ccccc1N(CC)C(=O)c1noc2c1COc1ccc(C)cc1-2,9%[59 µM],x,x,9%,4%,-17%
COc1ccc(-c2nc(SCC(=O)N3CCC(C)CC3)n[nH]2)cc1,-9%[59 µM],x,x,41%[57 µM],2%,-14%
CCOC(=O)CNC(=O)CSc1nnc(-c2ccco2)n1Cc1ccco1,28µM*,-8%,29%,28%,-4%,28µM*
O=C(NC(=S)N1CCN(c2ccccn2)CC1)c1ccco1,56µM*,-27%,-3%,11%,u,-12%
COc1ccc(-n2nc3c(N4CCCC(C(=O)NCc5ccccc5C)C4)nnc(C)c3c2C)cc1 (centres undefined),u,x,5%,33%,50µM*,-26%
COc1cc(C(C)=O)ccc1OCC(=O)Nc1cc(S(=O)(=O)N2CCOCC2)ccc1N1CCCC1,x,x,x,70%,x,-2%
Cn1c(NN)nc2sc3c(c2c1=O)CC(C)(C)OC3,-31%[59 µM],u,-14%,-10%,-4%,u
COCCNc1nc(C)nc2c1nc(-c1ccccc1)n2CCN1CCCC1,x,0%,x,x,x,x
O=C(/C=C/c1ccccc1Cl)NC1CCCCC1,60%,4%,-4%,16%,-3%,2%
Nc1cc(-c2ccc(Cl)cc2)nn1S(=O)(=O)c1cccc2nsnc12,40µM*,13%,x,-22%,u,45µM*
